# Screening results deposited in PubChem by several laboratories.
# 14-3-3 Bad PPI – disrupts binding of bovine 14-3-3 zeta to phospho-Bad peptide | P63103 | TR-FRET 14-3-3zeta/Dy647-pBad peptide displacement, 1 h | inhibition, % at 21.7 µM | AID 781 | 220,000 tested, 0.71% active;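 active = inhibition above about 70%, limit read from the data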;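 note: 0% = full 14-3-3 plus peptide FRET controls and 100% = background without 14-3-3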
# Target sequence (P63103 whole entry, looked up): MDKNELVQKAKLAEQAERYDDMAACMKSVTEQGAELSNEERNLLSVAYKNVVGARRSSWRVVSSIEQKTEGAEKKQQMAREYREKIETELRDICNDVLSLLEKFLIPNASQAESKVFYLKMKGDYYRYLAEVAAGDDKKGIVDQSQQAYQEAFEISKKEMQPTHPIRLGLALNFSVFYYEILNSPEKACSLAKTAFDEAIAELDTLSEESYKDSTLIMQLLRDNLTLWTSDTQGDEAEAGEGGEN
# MCL1 BIM primary – MCL1-BIM-BH3 interaction inhibition (human); Q07820; GST-MCL1 / FITC-Bim-BH3 fluorescence polarization; inhibition, % at 10.9 µM; 320,000 tested, 0.68% active; AID 2057;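 active = inhibition above the mean inhibition of all tested compounds plus 3 SD, set per campaign, cut at about 40% in these data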;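 note: 0% = DMSO wells and 100% = unlabeled Bim-BH3 peptide control; higher means more loss of mP so more displacement of Bim peptide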
# Target sequence (Q07820 whole entry, looked up): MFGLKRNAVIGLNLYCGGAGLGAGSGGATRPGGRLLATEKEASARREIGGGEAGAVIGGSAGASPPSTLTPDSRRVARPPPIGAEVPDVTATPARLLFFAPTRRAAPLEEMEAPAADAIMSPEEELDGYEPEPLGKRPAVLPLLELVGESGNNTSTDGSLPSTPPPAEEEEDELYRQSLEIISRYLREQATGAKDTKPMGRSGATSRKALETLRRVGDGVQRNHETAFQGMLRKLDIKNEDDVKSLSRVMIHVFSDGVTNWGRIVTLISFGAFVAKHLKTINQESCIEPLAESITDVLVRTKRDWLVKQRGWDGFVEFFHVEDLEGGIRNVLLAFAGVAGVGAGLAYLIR
# Mcl-1 Bim block – disrupts Bim peptide binding to human Mcl-1. Q07820. Bead-based flow cytometry, Bim peptide-Mcl-1 binding. inhibition, % at 10 µM. 190,000 tested, 0.1% active. AID 1009; in the data active = inhibition above about 40%;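 note: 0% = no compound tracer wells and 100% = peptide blocker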
# Mcl1-Noxa inh – Mcl-1/Noxa interaction inhibition; AID 1022; Q07820; inhibition, % at 21.7 µM; 220,000 tested, 1.5% active; TR-FRET Mcl-1/Noxa peptide binding, 2 h;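 active = compounds that cut the protein-peptide binding signal by more than 50% relative to plate controls in a single-dose test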;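 note: His-tagged Mcl-1 with rhodamine Noxa BH3 peptide and terbium anti-His antibody; 0% = Mcl-1 plus Noxa peptide wells and 100% = peptide-only wells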
# Mcl1-Bid inh – disrupts binding of human Mcl-1 to Bid peptide; TR-FRET Mcl-1/Bid-Dy647 peptide binding, 1536-well; AID 1021; inhibition, % at 21.7 µM; 220,000 tested, 0.97% active;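 active = compounds that cut the binding signal by more than half at the single screening dose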;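 note: His-tagged Mcl-1 with europium anti-His antibody binding Bid BH3 peptide; 0% = Mcl-1 plus peptide wells and 100% = peptide-only wells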
# Bcl-xL conf – counter-screen for MCL1 inhibitors: confirmation of human Bcl-xL inhibitors. shares compounds with MCL1 BIM primary. GST-Bcl-xL / FITC-Bim BH3 peptide FP binding. inhibition, % at 10.9 µM. 1,700 tested, 54% active. AID 2166;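 active = inhibition above a cutoff equal to the mean inhibition of all tested compounds plus 3 SD, cut at about 30% in these data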;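 note: 0% = DMSO wells and 100% = unlabeled Bim BH3 control peptide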
# MCL1 inh confirm – MCL1-BIM-BH3 interaction inhibition, confirmation. shares compounds with MCL1 BIM primary. GST-MCL1 / FITC-Bim-BH3 fluorescence polarization. inhibition, % at 10.9 µM. 1,700 tested, 61% active. AID 2168;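 active = inhibition above the average of all tested compounds plus 3 SD, cut at about 40% in these data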;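 note: 0% = DMSO wells and 100% = unlabeled Bim-BH3 control peptide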
# Active calls of the source: *; . = not tested or not shown; + = active, no number; [ ] = remark or other dose. Rows were chosen to be rich in hits. Some 2.5% of all compounds tested hit in one or more screens of this group.
SMILES,14-3-3 Bad PPI,MCL1 BIM primary,Mcl-1 Bim block,Mcl1-Noxa inh,Mcl1-Bid inh,Bcl-xL conf,MCL1 inh confirm
CN=c1scc(C)n1/N=C/c1ccc(O)c(O)c1O,-2,58*,8,91*,-84,79*,121*
O=C(NCc1ccco1)c1ccc(S(=O)(=O)N2CCCCCC2)cc1,.,1,.,.,.,.,.
CCOC(=O)CN1C(=O)S/C(=C\c2ccc(-c3cccc(C(=O)O)c3C)o2)C1=O,.,-4,.,.,.,.,.
N#Cc1c(NC(=O)c2ccco2)sc2c1CCC2,.,56*,.,.,.,25,36
CCN1CCc2c(sc(NC(=O)Nc3ccc(Cl)c(Cl)c3)c2C(N)=O)C1,-12,87*,-3,44,2,54*,56*
CC1=Nc2ccccc2/C1=C\c1sc(Nc2ccc(C)cc2)nc1O,7,-10,1,13,-46,.,.
N#Cc1c(=O)c2nc(NCc3ccccc3)ncc2n2ccccc12,13,53*,5,35,-9,32*,43*
CC1CCN(CCOc2ccccc2-c2ccccc2)CC1,46,3,0,19,28,.,.
Cc1ccc(C(=O)NCC(=O)NCC(=O)OCC(=O)c2ccc(Br)cc2)cc1,-2,54*,3,-17,-40,2,2
Nc1ccc(N2CCCCCC2)cc1,80*[fluorescence artefact?],42*,7,65*,-19,38*,57*
COc1ccc(-c2nnc(SC(C)C(=O)Nc3nccs3)n2Cc2ccccc2)cc1OC (configuration not stated),15,-5,-1,13,-17,.,.
O=c1[nH]c2ccccc2nc1/C=C(\O)c1cccs1,-20,100*,1,-11,-6,88*,91*
Cc1ccc(-n2nc3c(c2NC(=O)c2ccc(Br)o2)CSC3)c(C)c1,-1,0,-6,-41,-21,.,.
CN=c1scc(-c2cccs2)n1/N=C/c1ccc(O)c(O)c1O,3,53*,3,108*,-50,68*,56*
O=C(Nc1ccc(F)cc1F)c1noc2c1CCC2,7,47*,-1,19,-24,19,66*
COc1ccccc1N1C(=O)C2CCC(c3ccccc3)CC2C1=O (configuration not stated),1,2,-3,10,-2,.,.
COc1ccc(-c2nn(-c3ccccc3)cc2/C=N/Nc2ccc3ccccc3n2)cc1OC,3,3,0,18,-13,.,.
Cc1nc2nc(-c3cccs3)cn2nc1C,-1,113*,0,62*,-27,100*,127*
CCC(=O)Oc1ccc2c(c1)O/C(=C\c1ccco1)C2=O,-4,118*,.,-3,-30,47*,76*
CCC(=O)N(Cc1ccco1)c1nc(-c2ccc(OC)cc2)cs1,2,0,1,16,4,.,.
Cc1ccc(SC(C)C(=O)Nc2ccccc2-c2ccccc2)cc1 (configuration not stated),-1,0,-1,10,3,.,.
CCCCC1=CC2=C(c3ccco3)C(=O)C(C)(OC(=O)c3ccc(OC)cc3)C(=O)C2=CN1CCc1ccccn1 (configuration not stated),-1,23,.,16,-67,.,.
Cc1cc[n+](-c2[nH]c(=O)sc2/C=N/NC([S-])=Nc2ccccc2)cc1,5,164*,-6,10,-64,128*,128*
C[C@@H]1CCCCCCCCCCC1=O,.,3,.,.,.,.,.
O=c1[nH]c(-[n+]2ccc3ccccc3c2)c(/C=N/N=C(\[O-])c2ccccc2)s1,.,99*,.,.,.,22,34
SMILES,14-3-3 Bad PPI,MCL1 BIM primary,Mcl-1 Bim block,Mcl1-Noxa inh,Mcl1-Bid inh,Bcl-xL conf,MCL1 inh confirm
CN(C)CCNC(=O)c1cc(Br)ccc1Cl,-9,3,-1,3,-4,.,.
O=C1C=C(NNC(=O)c2cccnc2)CC(c2ccco2)C1 (configuration not stated),2,54*,-2,12,-17,13,14
O=c1cc(CSc2nnc3ccccn23)c2c(ccc3ccccc32)o1,-15,88*,-3,22,-3,-8,16
O=S(=O)(c1ccc(Br)s1)N1CCN(c2ncccn2)CC1,-8,-2,0,-30,-24,.,.
Cc1cccn2c(=O)c3cc(C(=O)NCc4ccco4)c(=N)n(C(C)C)c3nc12,4,90*,0,20,3,39*,63*
COc1cc(O)c(C(CC(=O)N2CCCCC2)c2cc(OC)c(OC)c(OC)c2)c(OC)c1 (configuration not stated),-4,4,.,7,-34,.,.
COC(=O)CCCCC1SCC(NC(=O)OC)C1NC(=O)OC (configuration not stated),1,49*,0,-1,-26,5,2
Cc1cccc(NC(=O)CSc2ccc(-c3cccs3)nn2)c1C,5,-4,-7,-12,-10,.,.
c1coc(-c2nnc(-c3ccco3)nn2)c1,.,75*,.,.,.,39*,68*
CN(C)c1ccc(O)c2c1CC1CC3[C@@H](N(C)C)C(=O)C(C(N)=O)=C(O)[C@]3(O)C(=O)C1=C2O (some centres not stated),26,61*,-3,28,-12,26,67*
CCOC1=C/C(=C/c2c(N)n3oc(C)cc3nc2=O)C=CC1=O,-8,-2,1,24,-42,.,.
O=C(O)C(C(=O)/C=C/c1ccco1)=C1SCCS1,-7,51*,-1,-5,3,23,56*
Cc1nn(-c2ccccc2)c(Cl)c1/C=N/Nc1ccc(S(=O)(=O)Nc2ccccc2C(=O)O)cc1[N+](=O)[O-],88*[fluorescence artefact?],54*,-3,105*,100*,20,27
CC(C)(C)c1cc[n+](-c2[nH]c(=O)sc2/C=N/NC(=O)c2ccccc2[O-])cc1,.,126*,.,.,.,84*,129*
C=C(C)CCC(C)N1CCC(n2nccc2NC(=O)CCCc2ccccc2)CC1 (configuration not stated),.,3,.,.,.,.,.
Cc1ccc(Cn2c(Cc3ccccc3)nc3ccccc32)cc1,66,0,-5,2,28,.,.
O/C=c1\ccc2cccc3nc(C(F)(F)F)nc1c23,.,94*,.,.,.,118*,133*
COc1ccccc1C(=O)N/N=C/c1ccc2c(c1)OCO2,.,-8,.,.,.,.,.
CC(=O)Oc1ccc2c(c1)O/C(=C\c1ccncc1)C2=O,-13,151*,.,6,-13,90*,115*
COCCCNc1c2c(nc3nnnn13)CCCC2,-3,2,0,0,-14,.,.
O=C(Nc1ccc(Cl)cc1)Nc1nnc(Cc2ccc([N+](=O)[O-])cc2)s1,30,7,-18,16,15,.,.
NC(=O)/C(=C/c1ccco1)C(N)=S,-7,116*,.,25,-10,21,18
O=C(Cn1cccc1)NCc1cccs1,4,4,0,-1,-10,.,.
NNC(=O)c1cc(O)c(O)c(O)c1,27,54*,8,73*,-83,34*,46*
COc1ccc(C2C=C(c3ccc(C)cc3)Nc3ncnn32)cc1 (configuration not stated),.,.,-3,9,-113,.,.
